{"source": "PubChem BioAssay", "data": [{"test": "Primary imaging screen for DUSP6 inhibitors that restore phospho-Erk in transfected HeLa cells, chemical complementation (AID 609)", "conditions": "HeLa MKP-3 transfected, phospho-Erk imaging KS statistic; measured here: cell density z-score; at 10 µM; cells stimulated with TPA for 15 min", "values": [{"smiles": "COc1ccc2c(c1)n([O-])c1c([n+]2=O)CCC1", "z-score": -0.812}, {"smiles": "COc1ccc2c(c1)[nH]c1c(=O)n(CC3CCCO3)cnc12", "note": "(centres undefined)", "z-score": 1.51}, {"smiles": "CC(=O)c1c(OCC(=O)O)ccc2c(C)cc(=O)oc12", "z-score": -0.71}, {"smiles": "O=C1C2ON(c3ccccc3)C(c3cccnc3)C2C(=O)N1c1ccccc1", "note": "(centres undefined)", "z-score": 0.476}, {"smiles": "CCCCCn1c2nc3ccccc3nc2c2c(=O)n(CC(C)C)cnc21", "z-score": -0.357}, {"smiles": "Cc1nc2c(o1)CCc1ccccc1C2O", "note": "(centres undefined)", "z-score": 3.05}, {"smiles": "Clc1ccc(-n2ncc3c(NCCCn4ccnc4)ncnc32)cc1", "z-score": -0.368}, {"smiles": "Nc1nnnn1/N=C/c1ccccn1", "z-score": 1.54}, {"smiles": "c1ccc(CN2CCN(c3ncnc4c3[nH]c3ccccc34)CC2)cc1", "z-score": 0.378}, {"smiles": "Cc1cc2c(c(=O)o1)C(Cc1ccccc1)C(C#N)=C(N)O2", "note": "(centres undefined)", "z-score": -1.29}, {"smiles": "COc1cc(NC(=O)NC(C)(C(F)(F)F)C(F)(F)F)cc(OC)c1OC", "z-score": 0.222}, {"smiles": "Cc1c(O)c(CN2CCCCC2)cc2c3c(c(=O)oc12)CCC3", "z-score": 0.172}, {"smiles": "CCOC(=O)c1[nH]c2ccc(Br)cc2c1NC(=O)CNC", "z-score": -0.195}, {"smiles": "COc1ccc(CCn2c(=N)c(C(=O)NCc3ccco3)cc3c(=O)n4ccccc4nc32)cc1", "z-score": 0.843}, {"smiles": "CN(C)/C=C1\\N=C(c2ccc(Cl)cc2Cl)OC1=O", "z-score": -1.76}, {"smiles": "Cc1ccc(/C=N/n2nnnc2N)o1", "z-score": 0.152}, {"smiles": "COc1ccccc1N=Cc1nc(-c2ccccc2)oc1OC(C)=O", "z-score": 0.537}, {"smiles": "Cc1ccc2[nH]c3c(N4CCOCC4)ncnc3c2c1", "z-score": -1.33}, {"smiles": "CC(=O)C1=C(O)C(=O)N(c2ccc(C(=O)O)cc2)C1c1ccccc1", "note": "(centres undefined)", "z-score": 1.33}, {"smiles": "COc1ccccc1Nc1ncnc2c1cnn2-c1cccc(C)c1", "z-score": -0.0649}]}, {"test": "Primary imaging screen for DUSP6 inhibitors that restore phospho-Erk in transfected HeLa cells, chemical complementation (AID 609)", "conditions": "HeLa MKP-3 transfected, phospho-Erk imaging KS statistic; measured here: nuclear c-Myc green intensity z-score; at 10 µM; cells stimulated with TPA for 15 min", "values": [{"smiles": "Cc1nnc2n(-c3ccccc3)c(=O)c3c4c(sc3n12)CCCC4", "z-score": -0.18}, {"smiles": "Cc1c(NC(=O)c2ccc(=O)oc2)c(=O)n(-c2ccccc2)n1C", "z-score": 0.226}, {"smiles": "Cc1nc2sc(C#N)c(N)c2c2c1CCCC2", "z-score": 2.17}, {"smiles": "Fc1ccc(-c2cnc[nH]2)cc1", "z-score": 0.681}, {"smiles": "CC(CCc1ccccc1)NCC(O)c1ccc(O)c(C(N)=O)c1", "note": "(centres undefined)", "z-score": -0.198}, {"smiles": "CCOC(=O)c1ccc2nc(NC(NC(C)=O)(C(=O)OC)C(F)(F)F)sc2c1", "note": "(centres undefined)", "z-score": -0.549}, {"smiles": "COc1cccc(N2C(=O)C(O)=C(C(C)=O)C2c2ccc(OC)c(OC)c2)c1", "note": "(centres undefined)", "z-score": -0.212}, {"smiles": "CCCCOc1ccccc1C(=O)NCCCC(=O)O", "z-score": 1.18}, {"smiles": "COc1ccc(CCn2c(=N)c(C#N)cc3c(=O)n4ccccc4nc32)cc1", "z-score": -0.331}, {"smiles": "O=C(NC1CCS(=O)(=O)C1)c1c(NC(=O)C2COc3ccccc3O2)sc2c1CCCC2", "note": "(centres undefined)", "z-score": -1.93}, {"smiles": "Cc1nn(-c2ccccc2)c2c1C(=O)NC(=O)C(C)(C)C2", "z-score": 1.24}, {"smiles": "O=C(Nc1ccccn1)NC(C(F)(F)F)C(F)(F)F", "z-score": 0.584}, {"smiles": "CCC(NC(=O)Nc1cc(OC)c(OC)c(OC)c1)(C(F)(F)F)C(F)(F)F", "z-score": 1.89}, {"smiles": "COC(=O)C(NC(C)=O)(Nc1ccccn1)C(F)(F)F", "note": "(centres undefined)", "z-score": -0.933}, {"smiles": "CC1(C)CNC(=O)c2sc(N3CCOCC3)nc2C1", "z-score": 0.266}, {"smiles": "CCN1CCc2c(C#N)c(N3CCCCC3)nc(NCc3ccccc3)c2C1", "z-score": -1.37}, {"smiles": "CCOC(=O)CNC(=O)Nc1ccccc1C(=O)OC", "z-score": 0.241}, {"smiles": "CCn1nc(NC(=O)c2cccnc2)c2cc3ccccc3nc21", "z-score": 1.36}, {"smiles": "Cn1c(=O)n(Cc2ccccc2)c(=O)c2c1nc(NCC1CCCO1)n2Cc1ccccc1", "note": "(centres undefined)", "z-score": 0.807}, {"smiles": "COc1ccc2c(c1)n([O-])c1c([n+]2=O)CCC1", "z-score": 2.02}, {"smiles": "COc1ccc2c(c1)[nH]c1c(=O)n(CC3CCCO3)cnc12", "note": "(centres undefined)", "z-score": -0.546}, {"smiles": "CC(=O)c1c(OCC(=O)O)ccc2c(C)cc(=O)oc12", "z-score": 0.597}, {"smiles": "O=C1C2ON(c3ccccc3)C(c3cccnc3)C2C(=O)N1c1ccccc1", "note": "(centres undefined)", "z-score": 0.609}, {"smiles": "CCCCCn1c2nc3ccccc3nc2c2c(=O)n(CC(C)C)cnc21", "z-score": 2.75}, {"smiles": "Cc1nc2c(o1)CCc1ccccc1C2O", "note": "(centres undefined)", "z-score": -1.58}, {"smiles": "Clc1ccc(-n2ncc3c(NCCCn4ccnc4)ncnc32)cc1", "z-score": 0.856}, {"smiles": "Nc1nnnn1/N=C/c1ccccn1", "z-score": -1.1}, {"smiles": "c1ccc(CN2CCN(c3ncnc4c3[nH]c3ccccc34)CC2)cc1", "z-score": -1.18}, {"smiles": "Cc1cc2c(c(=O)o1)C(Cc1ccccc1)C(C#N)=C(N)O2", "note": "(centres undefined)", "z-score": 0.225}, {"smiles": "COc1cc(NC(=O)NC(C)(C(F)(F)F)C(F)(F)F)cc(OC)c1OC", "z-score": -0.586}, {"smiles": "Cc1c(O)c(CN2CCCCC2)cc2c3c(c(=O)oc12)CCC3", "z-score": -1.04}, {"smiles": "CCOC(=O)c1[nH]c2ccc(Br)cc2c1NC(=O)CNC", "z-score": 0.821}, {"smiles": "COc1ccc(CCn2c(=N)c(C(=O)NCc3ccco3)cc3c(=O)n4ccccc4nc32)cc1", "z-score": 0.0165}, {"smiles": "CN(C)/C=C1\\N=C(c2ccc(Cl)cc2Cl)OC1=O", "z-score": 2.52}, {"smiles": "Cc1ccc(/C=N/n2nnnc2N)o1", "z-score": -0.504}, {"smiles": "COc1ccccc1N=Cc1nc(-c2ccccc2)oc1OC(C)=O", "z-score": -1.18}, {"smiles": "Cc1ccc2[nH]c3c(N4CCOCC4)ncnc3c2c1", "z-score": 0.984}, {"smiles": "CC(=O)C1=C(O)C(=O)N(c2ccc(C(=O)O)cc2)C1c1ccccc1", "note": "(centres undefined)", "z-score": -0.568}, {"smiles": "COc1ccccc1Nc1ncnc2c1cnn2-c1cccc(C)c1", "z-score": -0.454}]}]}
